# PubChem BioAssay
# Activity calls are given as the source filed them.
# What was measured:
# [1] = test system: Plasmodium falciparum Sir2 (PF13_0152, Sir2A); assay: pfSir2 binders on small-molecule microarrays, primary screen, biochemical, small-molecule microarray, 635 nm fluorescence (AID 1098); conditions: small-molecule microarray binding, fluorescence 635 nm; higher = more signal;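 note: score merges spot fluorescence intensity with its signal-to-noise ratio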
# [2] = small-molecule microarray binders of probe aDKK1, primary screen, biochemical, biotinylated probe, 635/667 nm fluorescence (AID 1099); conditions: higher = more signal;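 note: score merges 667nm spot fluorescence with signal to noise across triplicate slides; reference of the scale not given here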
# [3] = small-molecule microarray binders of probe aCHRDL2, primary screen, biochemical, biotinylated probe, 635/667 nm fluorescence (AID 1100); conditions: higher = more signal
# [4] = splicing luciferase reporter signal modulators, primary screen, spliceosome inhibition project, cell-based, HEK293, splice +/- reporter (AID 1101); conditions: luminescence, 24 h, higher = more signal, called active from +8 up or from −8 down;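 note: HEK293 cells carrying a splicing-competent luciferase reporter gene; test concentration not given here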
# [5] = molecular target: Fibroblast growth factor 10 (Homo sapiens) (UniProt O15520); assay: FGF10 binders on small-molecule microarrays, primary screen, biochemical, small-molecule microarray, 635 nm fluorescence (AID 1102); conditions: FGF10 binding, fluorescence 635 nm, higher = more signal
# [6] = test system: glycogen synthase kinase-3 (GSK3A per assay name; protocol says GSK3B); assay: GSK3 binders on small-molecule microarrays, primary screen, biochemical, small-molecule microarray, 635 nm fluorescence, GSK3A (AID 1103); conditions: small-molecule microarray binding, fluorescence 635 nm; higher = more signal; note: the record names both GSK3A and GSK3B
# [7] = molecular target: Epidermal growth factor receptor (Homo sapiens) (UniProt P00533); assay: EGFR binders on small-molecule microarrays, primary screen, biochemical, small-molecule microarray, 635 nm fluorescence (AID 1104); conditions: EGFR binding, higher = more signal;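 note: score merges 667 nm emission intensity with spot signal to noise over triplicate slides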
# [8] = molecular target: Follistatin-related protein 3 (Homo sapiens) (UniProt O95633); assay: FSTL3 binders on small-molecule microarrays, primary screen, biochemical, small-molecule microarray, 635 nm fluorescence (AID 1105); conditions: FSTL3 binding, higher = more signal;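 note: score merges emission near 667 nm and signal to noise per printed spot across three slides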
# [9] = molecular target: Dickkopf-related protein 1 (Homo sapiens) (UniProt O94907); assay: DKK1 binders on small-molecule microarrays, primary screen, biochemical, small-molecule microarray, 635 nm fluorescence scan (AID 1106); conditions: DKK1 binding, higher = more signal;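 note: score merges emission near 667 nm with signal to noise over three replicate slides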
# [10] = test system: Inhibin beta A chain (activin A); assay: INHBA (activin A) binders on microarrays, primary screen, biochemical, small-molecule microarray, 635 nm fluorescence scan (AID 1107); conditions: small-molecule microarray binding, higher = more signal;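 note: mouse activin A protein probed at 4.33 µg/mL on printed slides; score merges bound-protein fluorescence near 667 nm with spot signal-to-noise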
# Chain of Dickkopf-related protein 1 (Homo sapiens) (O94907 whole entry, looked up): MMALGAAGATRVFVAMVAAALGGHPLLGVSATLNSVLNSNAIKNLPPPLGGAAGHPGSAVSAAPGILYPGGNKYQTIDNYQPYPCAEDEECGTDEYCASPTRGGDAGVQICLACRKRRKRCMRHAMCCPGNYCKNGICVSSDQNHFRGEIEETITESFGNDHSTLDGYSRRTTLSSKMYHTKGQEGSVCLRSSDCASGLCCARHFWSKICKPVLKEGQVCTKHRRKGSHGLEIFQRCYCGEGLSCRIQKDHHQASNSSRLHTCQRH
# Chain of Fibroblast growth factor 10 (Homo sapiens) (O15520 whole entry, looked up): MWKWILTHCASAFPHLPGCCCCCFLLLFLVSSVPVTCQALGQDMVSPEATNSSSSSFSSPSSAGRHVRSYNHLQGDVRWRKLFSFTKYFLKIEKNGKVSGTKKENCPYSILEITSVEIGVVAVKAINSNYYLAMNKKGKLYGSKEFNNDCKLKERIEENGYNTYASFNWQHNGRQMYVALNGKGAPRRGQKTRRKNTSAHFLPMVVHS
# Chain of Epidermal growth factor receptor (Homo sapiens) (P00533 whole entry, looked up): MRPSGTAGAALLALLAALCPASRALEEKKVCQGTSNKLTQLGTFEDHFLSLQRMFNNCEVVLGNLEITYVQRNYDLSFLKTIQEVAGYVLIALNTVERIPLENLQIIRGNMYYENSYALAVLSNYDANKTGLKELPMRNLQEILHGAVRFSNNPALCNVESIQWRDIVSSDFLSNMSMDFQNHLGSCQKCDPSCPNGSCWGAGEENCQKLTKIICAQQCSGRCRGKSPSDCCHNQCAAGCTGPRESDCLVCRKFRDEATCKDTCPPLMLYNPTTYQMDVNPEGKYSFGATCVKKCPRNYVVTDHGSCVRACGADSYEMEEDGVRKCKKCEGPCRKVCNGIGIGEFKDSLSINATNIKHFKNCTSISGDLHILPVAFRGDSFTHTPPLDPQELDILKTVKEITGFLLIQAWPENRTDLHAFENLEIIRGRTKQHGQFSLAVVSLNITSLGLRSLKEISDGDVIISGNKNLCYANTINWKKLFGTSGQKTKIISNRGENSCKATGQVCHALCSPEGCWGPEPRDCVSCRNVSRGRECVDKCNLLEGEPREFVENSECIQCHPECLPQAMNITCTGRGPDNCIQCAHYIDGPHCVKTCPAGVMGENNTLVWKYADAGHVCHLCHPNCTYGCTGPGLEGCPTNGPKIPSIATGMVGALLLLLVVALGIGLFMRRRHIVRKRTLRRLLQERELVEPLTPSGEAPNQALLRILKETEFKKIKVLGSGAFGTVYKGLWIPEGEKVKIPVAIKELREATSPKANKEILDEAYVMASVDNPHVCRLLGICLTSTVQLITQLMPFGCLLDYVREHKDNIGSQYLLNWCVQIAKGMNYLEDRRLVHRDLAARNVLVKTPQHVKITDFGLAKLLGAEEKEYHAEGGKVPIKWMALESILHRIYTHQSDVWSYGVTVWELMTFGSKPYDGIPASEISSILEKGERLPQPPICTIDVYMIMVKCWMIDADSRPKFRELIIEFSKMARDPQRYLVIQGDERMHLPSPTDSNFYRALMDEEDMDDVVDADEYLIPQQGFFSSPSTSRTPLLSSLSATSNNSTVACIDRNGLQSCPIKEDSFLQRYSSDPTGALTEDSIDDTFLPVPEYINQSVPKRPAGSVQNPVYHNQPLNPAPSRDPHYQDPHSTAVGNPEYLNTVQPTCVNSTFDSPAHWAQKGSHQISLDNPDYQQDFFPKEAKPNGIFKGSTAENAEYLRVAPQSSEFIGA
# Chain of Follistatin-related protein 3 (Homo sapiens) (O95633 whole entry, looked up): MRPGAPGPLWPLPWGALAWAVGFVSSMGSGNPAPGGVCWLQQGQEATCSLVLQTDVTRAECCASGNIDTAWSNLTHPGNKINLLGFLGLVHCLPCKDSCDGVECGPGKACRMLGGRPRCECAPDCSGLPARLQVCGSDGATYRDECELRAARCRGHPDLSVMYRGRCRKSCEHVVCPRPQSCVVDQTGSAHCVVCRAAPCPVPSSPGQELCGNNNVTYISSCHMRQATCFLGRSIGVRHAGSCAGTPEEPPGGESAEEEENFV
Compound,composite z-score [1],composite z-score [2],composite z-score [3],z-score [4],composite z-score [5],composite z-score [6],composite z-score [7],composite z-score [8],composite z-score [9],composite z-score [10]
CC(C)=CCCC(C)=CCON=C1C[C@@H](O)[C@@H](O)[C@@H]2[C@@H]3C(=O)N(C(C)(C)C)C(=O)[C@@H]3CC[C@H]12,0.0059,0.0507,-0.396,0.129 (inactive),0.396,0.563,0.512,0.392,0.432,-0.159
C#CCCCON=C1C[C@@H](O)[C@@H](O)[C@@H]2[C@@H]3C(=O)N(CCC(=O)OCC)C(=O)[C@@H]3CC[C@H]12,1,0.286,-0.491,-1.79 (inactive),0.628,0.814,0.542,1.16,0.389,-0.422
Cc1cc2c(nc1C)CCCCN2CC(C)ON=C1[C@H]2CCn3c(=O)n(-c4ccccc4)c(=O)n3[C@H]2[C@H](O)[C@@H]2O[C@H]12 (stereo not given in full),0.606,0.213,-0.0869,0.718 (inactive),1.11,0.331,0.302,1.05,0.7,1.3
CC(CCN1CCc2nc(-c3ccccc3)c(-c3ccccc3)cc2C1)=NOC[C@@H](O)[C@H]1O[C@@H]2OC(C)(C)O[C@@H]2[C@H]1O,0.525,-0.414,-0.395,0.662 (inactive),0.743,0.587,0.28,0.583,0.341,0.376
O=c1n(Cc2cc3c(cc2Cl)OCO3)c(=O)n2n1CC[C@@H]1C(=NOC[C@@H](O)COCc3ccco3)[C@H]3O[C@H]3[C@@H](O)[C@@H]12,0.461,-0.0876,-0.454,0.115 (inactive),0.246,0.532,0.349,0.596,0.538,0.217
CO[C@H]1COC(=O)[C@@H]2CCCN2C(=O)CC=C[C@@H](C)[C@H](OC)COC(=O)[C@@H](OCc2ccccc2)C=C[C@@H]1C,0.695,-0.665,-1.24,-1.63 (inactive),0.163,0.484,0.547,0.907,1.75,1.58
CCOC(=O)[C@H](CC(C)C)NC(=O)CCC1CC(OC(=O)NCc2ccc3c(c2)OCO3)CC2(CCCC(COC(=O)NCC(c3ccccc3)c3ccccc3)O2)O1 (stereo not given in full),0.517,-0.445,-0.491,0.907 (inactive),0.685,0.206,-0.519,0.503,0.0925,0.155
CC(C)(C)N1C(=O)[C@H]2[C@H]3[C@H](O)[C@H](O)CC(=NO[C@@H]4O[C@H](CO)[C@@H](O)[C@H](O)[C@H]4O)[C@H]3CC[C@H]2C1=O,0.0937,-0.215,-0.38,0.543 (inactive),0.16,-0.524,0.408,0.487,0.639,1.35
O=C1[C@H]2[C@H]3[C@H](O)[C@H](O)CC(=NOC[C@@H](O)COCc4ccco4)[C@H]3CC[C@H]2C(=O)N1C[C@@H]1CCCO1,0.717,-0.369,-1.4,0.273 (inactive),0.725,1.2,0.947,0.95,1.21,-0.0262
CC=CC1=C(CO)C(=O)[C@@H]2O[C@@H]2C1=O,0.148,-0.703,-1.79,-0.546 (inactive),0.799,0.571,1.01,1.17,1.57,1.49
COc1cccc([C@H]2Oc3ccc(OC)cc3C(=NO[C@@H]3O[C@H](COC(C)=O)[C@@H](OC(C)=O)[C@H](OC(C)=O)[C@H]3OC(C)=O)[C@@H]2O)c1,-0.531,0.0366,-0.0882,0.598 (inactive),0.261,-0.157,0.344,0.0855,0.0647,-0.43
CCOC(=O)[C@H](Cc1ccccc1)NC(=O)CCC1CC(OC(=O)NCc2cccc3ccccc23)CC2(CCCC(COC(=O)NCCC(C)C)O2)O1 (stereo not given in full),0.12,-0.295,-0.206,-1.74 (inactive),0.143,-0.448,-0.135,0.133,-0.096,0.388
C=CC[C@@H]1C=C[C@H](ON=C(C)CCC(=O)OC[C@H]2O[C@H](C#Cc3ccccc3)C=C[C@@H]2Oc2ccc(C)cc2)[C@@H](CO)O1,1.19,-0.0927,-0.515,-0.439 (inactive),1.16,1.01,0.298,1.04,0.606,-0.117
C[C@H]1Cc2c(COc3ccccc3)nc3c(c2CO1)CN(CCOc1ccccc1)CC3,0.654,-0.133,-0.496,-0.34 (inactive),1.03,1.15,0.5,1.29,0.538,0.298
CCCCc1nc2c(c3c1C[C@H](C)OC3)CN(CCOc1ccccc1)CC2,0.489,0.107,-0.277,-1.21 (inactive),0.632,0.427,0.681,1.27,0.302,0.765
O=C1[C@H]2[C@H]3[C@H](O)[C@H](O)CC(=NOC[C@@H](O)COCc4ccco4)[C@@H]3CC[C@H]2C(=O)N1C[C@@H]1CCCO1,0.396,-0.549,-1.2,-0.134 (inactive),0.204,1.24,1.14,1.49,1.51,1.22
CC(C)CON=C1C[C@@H](O)[C@@H](O)[C@@H]2[C@@H]3C(=O)N(C(C)(C)C)C(=O)[C@@H]3CC[C@H]12,0.801,0.454,0.562,0.886 (inactive),-0.294,-0.516,-0.205,-0.743,-0.82,-0.576

Compound,composite z-score [1],composite z-score [2],composite z-score [3],z-score [4],composite z-score [5],composite z-score [6],composite z-score [7],composite z-score [8],composite z-score [9],composite z-score [10]
C[C@@H](c1ccccc1)N1C(=O)[C@H]2[C@H]3[C@H](O)[C@H](O)CC(=NO[C@@H]4O[C@H](CO)[C@@H](O)[C@H](O)[C@H]4O)[C@@H]3CC[C@H]2C1=O,0.256,-0.193,-0.62,0.119 (inactive),0.305,0.495,0.586,0.579,0.393,0.0868
CO[C@@H]1COC(=O)CC=C[C@H](C)[C@H](OC)COC(=O)[C@H](C)NC(=O)CC=C[C@H]1C,0.657,-0.546,-1.31,0.671 (inactive),0.616,0.918,0.745,1.44,1.18,1.74
CC(=O)O[C@H]1C2=CO[C@H](C)[C@H]3[C@H]4C5=C([C@H](O)[C@H]6O[C@H]6C5=O)[C@H](OC4C)[C@@]23C(=O)[C@@H]2O[C@@H]21 (stereo not given in full),1.74,-0.238,-0.647,-4.6 (inactive),0.916,-0.0987,-0.121,0.0068,0.538,0.528
CON=C[C@@H](NS(=O)(=O)c1ccc(C)cc1)[C@H](C)C=CCC(=O)OC,0.571,-0.26,-0.447,-0.114 (inactive),0.0529,-0.435,0.314,0.224,0.611,1.33
Cn1c(=O)n2n(c1=O)[C@H]1[C@H](O)[C@@H]3O[C@@H]3C(=NOCc3ccccc3)[C@H]1CC2,0.421,-0.263,-0.374,2.48 (inactive),-0.414,-0.046,-0.0492,-0.136,-0.0857,-0.241
CO[C@@H]1C=CCC(=O)N[C@@H](C)C(=O)OC[C@@H](OC)[C@H](C)CCCC(=O)OC[C@H]1C,1.55,-0.352,-1.05,-0.646 (inactive),0.473,0.0516,1.08,1.22,1.64,1.23
CCOC(=O)NN=C1C[C@@H](O)[C@@H](O)[C@@H]2[C@@H]3C(=O)N([C@@H](C)c4ccccc4)C(=O)[C@@H]3CC[C@H]12,0.209,-0.0719,-0.183,-0.681 (inactive),0.225,0.515,0.308,0.345,0.309,0.121
O=C1C=C[C@@H](O)[C@@H]2[C@@H]3C(=O)N(c4ccc(F)cc4F)C(=O)[C@@H]3CC[C@@H]12,0.519,-0.241,-0.43,-1.21 (inactive),0.925,0.39,0.462,0.39,0.664,-1.12
COc1ccc(O[C@H]2C=C[C@@H](c3ccccc3)O[C@@H]2COC(=O)CCC(C)=NO[C@@H]2O[C@H](COC(C)=O)[C@@H](OC(C)=O)[C@H](OC(C)=O)[C@H]2OC(C)=O)cc1,0.538,-0.397,-0.374,-0.315 (inactive),0.799,1.01,0.609,1.12,0.275,-0.116
CCC1=NOC(CCC2CC(OC(=O)NCc3cccc4c3OCO4)CC3(CCCC(COC(=O)NCCc4ccccc4OC)O3)O2)C1 (stereo not given),1.09,-0.16,-0.0595,0.0991 (inactive),0.709,0.391,0.0007,0.192,0.859,0.312
C#CCCCON=C1C[C@@H](O)[C@@H](O)[C@@H]2[C@@H]3C(=O)N(C(C)(C)C)C(=O)[C@@H]3CC[C@@H]12,0.856,1.19,1.28,0.624 (inactive),-0.624,-0.545,-0.306,-0.576,-1.1,0.477
CO[C@@H]1COC(=O)CC=C[C@@H](C)[C@@H]2C=C[C@H](O)[C@@H](COC(=O)CC=C[C@H]1C)O2,0.643,-0.438,-1.25,-0.383 (inactive),0.602,1.02,1.2,1.52,1.66,1.73
CCN1C(=O)[C@@H]2[C@H]3C(=CC[C@@H]2C1=O)C1(OCCCO1)[C@H]1O[C@H]1[C@H]3O,0.416,0.195,-0.0468,-9.75 (active),1.39,1.34,0.286,1.22,0.739,-0.0212
CCOC(=O)C1=NO[C@]2(C=C(Br)C3(OCCCO3)[C@H]3O[C@H]32)C1,-0.695,-0.32,-0.274,0.437 (inactive),0.18,-0.512,-0.203,-0.425,-0.123,0.549
O=C1C2=CC[C@H]3C(=O)N(c4cccc(Oc5ccccc5)c4)C(=O)[C@H]3[C@H]2[C@H](O)[C@@H]2O[C@H]12,0.237,-0.372,-0.37,14.7 (active),0.635,0.393,0.299,0.666,0.655,-0.0639
C#CCCCON=C1C[C@@H](O)[C@@H](O)[C@@H]2[C@@H]3C(=O)N(c4ccc(F)cc4F)C(=O)[C@@H]3CC[C@H]12,0.87,-0.177,-0.86,-1.35 (inactive),0.947,0.678,0.403,0.432,0.978,-0.185
